43 sequences from paper PMC7819943, “Rice protein-binding microarrays: a tool to detect cis-acting elements near promoter regions in rice” can be followed below.

Over roughly 35,000 sequences, “fluorescence intensity (a.u.)” has its median near 10,000; the highest 2% begin near 52,000. The entries come from a sample that favours the highest values as a whole.

The experiment concerns the target T1, OsWOX13 (Oryza sativa, UniProt Q5QMM3 1-267).
T1 sequence: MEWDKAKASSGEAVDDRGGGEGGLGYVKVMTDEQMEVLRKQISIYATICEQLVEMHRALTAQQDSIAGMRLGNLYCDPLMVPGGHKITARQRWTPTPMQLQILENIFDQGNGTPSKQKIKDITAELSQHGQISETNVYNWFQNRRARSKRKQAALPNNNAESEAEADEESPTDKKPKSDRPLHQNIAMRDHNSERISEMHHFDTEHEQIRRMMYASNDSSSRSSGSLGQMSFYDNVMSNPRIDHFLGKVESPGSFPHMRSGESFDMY
Put plainly: protein-binding microarray (RPBM); PBS, 2% BSA, 51.3 ng/ul salmon testes DNA, 50 uM zinc acetate, 200 nM TF, 25 C, 1 h; high values mean tight binding. The settings on record: protein: recombinant; tags: N-terminal polyhistidine and DsRed monomer fusion (pET32a); label: CyDye5-dUTP incorporated in the synthesized complementary strand; 3' TTTTT single-stranded linker to array surface; dsDNA, one strand shown. An outline of the steps: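 Polyhistidine-tagged DsRed fusions of transcription factors, joined at the N-terminus, were expressed in E. coli BL21-CodonPlus and isolated on Ni–NTA. They were incubated at 200 nM for 1 h at 25 °C on a custom Agilent array, double-stranded and BSA-blocked, in PBS with 2% BSA, salmon testes DNA and 50 µM zinc acetate. The binding signal is per-feature fluorescence intensity (arbitrary units) read on an Axon 4000B scanner after washing.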
“GATTGATGCAATTTAAATTATACTTAGTATTGGTGTATAACGGAGTCACCTAGTGCAG”: the binding signal is 11400 fluorescence intensity (a.u.).

Take “TTTAAGATGATCAGATTTCTAATTGCAGTTCACCTTAACTCGGAGTCACCTAGTGCAG”: the binding signal was 7420 fluorescence intensity (a.u.).

Take “TTGGCCTTCAATCATTGACACTTGGACAGAACAAATCAATCGGAGTCACCTAGTGCAG”: the binding signal was 26000 fluorescence intensity (a.u.).

Take “ATGTACTTAATTCAATTTGTCAAAAGAATTATGTATCCCTCGGAGTCACCTAGTGCAG”: the binding signal is 3990 fluorescence intensity (a.u.).

With “GGTTTAATTAATTAATCGCGCCAACCCAGATGCTAATCAGCGGAGTCACCTAGTGCAG”, the binding signal was 50200 fluorescence intensity (a.u.).

For the sequence “TTGACTTAAATTATAATTTTAAACCATATATTATAATTGGCGGAGTCACCTAGTGCAG”, the binding signal is 31400 fluorescence intensity (a.u.).

For the sequence “CAGATCAATTTATCGAGATTGATCAAAAGCAAGATGATGCCGGAGTCACCTAGTGCAG”, the binding signal was 35000 fluorescence intensity (a.u.).

With “GAGTACAGATGAAATTTGTAGAAATTGGAATGGTCATGTACGGAGTCACCTAGTGCAG”, the binding signal was 3810 fluorescence intensity (a.u.).

Consider “TGCCACACAAATTTTGCAAAATTTGTGATATGCCACCTGACGGAGTCACCTAGTGCAG”, for which the binding signal is 6080 fluorescence intensity (a.u.).

In the case of “ACAGATTGAGAGGGAGCTCAGGGAACCAGTCTCACAAAATCGGAGTCACCTAGTGCAG”, the binding signal was 8100 fluorescence intensity (a.u.).

With “AGACAATGATAGTGATAATTAACAAATTCAGTTTAAGATCCGGAGTCACCTAGTGCAG”, the binding signal is 19700 fluorescence intensity (a.u.).

For the sequence “TTTAGTATATAATAGATAGATAGATAGAAGATTTGTACTACGGAGTCACCTAGTGCAG”, the binding signal was 4500 fluorescence intensity (a.u.).

On to “AAAGCATTCATGTTAATTTTCTCCTAACTCAAATCGAATGCGGAGTCACCTAGTGCAG”, for which the binding signal was 3260 fluorescence intensity (a.u.).

Turning to “TTATATAGTTACCAAAATTTGACAGCAAACTAAATGTAGCCGGAGTCACCTAGTGCAG”, the binding signal was 3680 fluorescence intensity (a.u.).

Turning to “TACACCTTTGACAGACAACAAAGCATTGAATCTTCTATGCCGGAGTCACCTAGTGCAG”, the binding signal was 5260 fluorescence intensity (a.u.).

As for “GTGGCTGTGATTGTGTGATTGTGTACCTGTTTGTAGTGAACGGAGTCACCTAGTGCAG”, the binding signal is 20500 fluorescence intensity (a.u.).

Turning to “AACTTATATAAGTTAAATTTAAACTTATATGTTTGTGGGGCGGAGTCACCTAGTGCAG”, the binding signal was 4170 fluorescence intensity (a.u.).

In the case of “AATGGGAACTAATGGGCCGGATTGACTACTTTGCTACATTCGGAGTCACCTAGTGCAG”, the binding signal was 3240 fluorescence intensity (a.u.).

Consider “AACTTATAAATTGATTTATAAGTCTAAATAAAGAGGCACCCGGAGTCACCTAGTGCAG”, for which the binding signal is 55800 fluorescence intensity (a.u.).

As to “CTGTGAATTGATTCATCTCTCACACATGGTTCTCCACTATCGGAGTCACCTAGTGCAG”, the binding signal is 9680 fluorescence intensity (a.u.).

On to “CTGATTAAGATCACTAATTGATCTGTCCACATTGCATCCTCGGAGTCACCTAGTGCAG”, for which the binding signal was 54800 fluorescence intensity (a.u.).

In the case of “TAACGGATTGATACATCTGGTTACAAATGTGCACTACATACGGAGTCACCTAGTGCAG”, the binding signal is 3880 fluorescence intensity (a.u.).

For “TCTTGCCAACTGATTGATCGATCCTGGAAGCTTGCTGCTGCGGAGTCACCTAGTGCAG”, the binding signal is 37900 fluorescence intensity (a.u.).

Take “AAACAGACAAACTACACTAATTGTGATGACTCTGGATTTTCGGAGTCACCTAGTGCAG”: the binding signal was 8340 fluorescence intensity (a.u.).

As to “CATATCCCATTTGCCAATCACACCCTGAGAGTATGTATATCGGAGTCACCTAGTGCAG”, the binding signal is 6560 fluorescence intensity (a.u.).

Take “CTAGATTGAGAGCATCTGATTCAATAATTAGACTTTCAATCGGAGTCACCTAGTGCAG”: the binding signal is 45100 fluorescence intensity (a.u.).

Regarding “TACATCACTAATCACGTTGCTTCGATGACACCTCCTTCTTCGGAGTCACCTAGTGCAG”, the binding signal is 7440 fluorescence intensity (a.u.).

Consider “CATATAAATTGACAACTTCTACTTAAACCTGACATGTGGGCGGAGTCACCTAGTGCAG”, for which the binding signal is 54500 fluorescence intensity (a.u.).

As to “TAGGTGACAGTTTATTTAATGCTATTGACACTATTCTAGCCGGAGTCACCTAGTGCAG”, the binding signal is 8640 fluorescence intensity (a.u.).

Take “AAGAGTTTAAATTTTAAAATGATTTTATAAGTGGTTAACCCGGAGTCACCTAGTGCAG”: the binding signal is 7500 fluorescence intensity (a.u.).

For the sequence “CCTGATTAATTGGGTCGTCGTTCCATTCCCAGCCGATCGACGGAGTCACCTAGTGCAG”, the binding signal was 65200 fluorescence intensity (a.u.).

Take “ATAACTTTTAATTTAAGCTAATTTTATTTCTGCCGGACATCGGAGTCACCTAGTGCAG”: the binding signal is 19600 fluorescence intensity (a.u.).

As to “AATACTTGCAAATTAGCTAACTAGTTCTCCTAATTGAGCCCGGAGTCACCTAGTGCAG”, the binding signal was 9350 fluorescence intensity (a.u.).

Consider “GAACTAATTGATACATTAGCCACTTGATGAGCTCCTCTCCCGGAGTCACCTAGTGCAG”, for which the binding signal was 58600 fluorescence intensity (a.u.).

In the case of “TGCTAACTTGAGATGAATGTCGAACTCCTAATTGCAGCTCCGGAGTCACCTAGTGCAG”, the binding signal is 3470 fluorescence intensity (a.u.).

Turning to “ATAACTAATAAATGATTGAATTAGATGAATAGGTAGTTTCCGGAGTCACCTAGTGCAG”, the binding signal is 31000 fluorescence intensity (a.u.).

With “AAATTTATAATTTTACAATAAATTTGATATTAAATTTGTACGGAGTCACCTAGTGCAG”, the binding signal was 12300 fluorescence intensity (a.u.).

Turning to “CTATACAACAAATCATTAATTAGGCTCAAAAGAAAGAAAGCGGAGTCACCTAGTGCAG”, the binding signal is 11100 fluorescence intensity (a.u.).

Regarding “GATATGAGTGACTAATTGACTTTGTGTTGATTTCGAGCAGCGGAGTCACCTAGTGCAG”, the binding signal was 34600 fluorescence intensity (a.u.).

Regarding “TTGATTGACTAAACTGTCACGTCAGCGTCATATTGACGAACGGAGTCACCTAGTGCAG”, the binding signal was 54900 fluorescence intensity (a.u.).

As for “GAGATATAATTGATTAGAGTTACTTTCAATCTTTTCCGTGCGGAGTCACCTAGTGCAG”, the binding signal is 62000 fluorescence intensity (a.u.).

As for “AGGCACTAAAATAATCTAATTGATTAACTAATCGGTCACCCGGAGTCACCTAGTGCAG”, the binding signal was 25300 fluorescence intensity (a.u.).

“ATCTGGCAATAATTTACAATTAATTGATACCTTATTGCCTCGGAGTCACCTAGTGCAG”: the binding signal was 54800 fluorescence intensity (a.u.).
